From PubChem BioAssay AID2289 (National Center for Advancing Translational Sciences (NCATS), 2010)
Hit rate of the full screen: of about 340,000 compounds, about 3,300 (0.97%) were called active. About 9% were inconclusive and are not listed. Calls come from the whole dose curve; as a rule, active = well fitted inhibition curve with a large enough effect; inconclusive = small, poorly fitted or top-dose-only effect, or effect the other way; inactive = flat fitted curve, though single readings scatter. This is one part of the list.

Test: qHTS Assay for Modulators of miRNAs and/or Inhibitors of miR-21; note: nearly all actives have a fitted effect of over 55% in size
Settings: HeLa miR-21-FLuc reporter, luciferase luminescence, 48 h; actives lower the signal
Outline: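 HeLa cells endogenously expressing miR-21, stably carrying CMV-driven firefly luciferase with a downstream miR-21 binding site, 2000 cells/well. Titrations up to approximately 40 uM, 48 hours; luciferase luminescence read.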
Potency is the fitted concentration of half-maximal effect.

Structure (SMILES)	Potency
O=C(Nc1ccccc1)OCc1cc(-c2ccccc2Cl)on1	11.7 µM (active)
COc1ccc(CNC(=O)Nc2cccc(Cl)c2)cc1	3.69 µM (active)
O=C(COc1ccccc1)N1CCc2ccccc21	4.65 µM (active)
O=C(Nc1ccc(F)cc1)/C(Cl)=C/c1ccccc1	1.31 µM (active)
COc1cccc(CN=C2Nc3ccccc3CS2)c1	4.65 µM (active)
COc1cccc(/C=C(/CC(=O)Nc2ccc(N3CCOCC3)cc2)c2nc3ccccc3s2)c1	16.5 µM (active)
CC(=O)Nc1ccc2nc(-c3cccs3)[nH]c2c1	9.27 µM (active)
COc1ccc(-c2csc(N3CCSCC3)n2)cc1	10.4 µM (active)
COc1ccnc(Oc2ccc3ccccc3c2)c1C#N	2.93 µM (active)
N#Cc1c(N)nc2c(c1N)CC(COc1ccccc1)O2 (stereo unspecified)	7.36 µM (active)
Clc1ccc(OCCSc2ncccn2)c(Br)c1	1.31 µM (active)
N/C(=N\OC(=O)c1ccc2ccccc2c1)c1ccncc1	0.585 µM (active)
C=CCN=c1scc(C)n1/N=C/c1ccc(O)c(O)c1	11.7 µM (active)
O=C(/C=C/c1ccc(F)cc1)NCCC1=CCCCC1	7.36 µM (active)
CCOc1ccc2c(c1)c(N=Nc1cccc(C(=O)O)c1)c(O)n2C	6.56 µM (active)
Cc1ccc2c(c1)COc1c3ccc(C(=O)N4CCOCC4)cc3nn1-2	5.21 µM (active)
Cc1ccc2c(CN3CCC(C)CC3)cc(=O)oc2c1C	7.36 µM (active)
CC(=O)OCC(=O)Nc1ccc(N=Nc2ccccc2)cc1	1.31 µM (active)
Cc1nn(-c2ccccc2)c(Cl)c1/C=N/Nc1nc2ccccc2[nH]1	0.293 µM (active)
CSc1n[nH]c(-c2ccc(C(F)(F)F)cc2)n1	7.36 µM (active)
O=C(c1ccc(F)cc1)N1CCC(n2nnc3ccccc32)CC1	5.85 µM (active)
Nc1c(-c2ccc3c(c2)OCCO3)oc2ccccc2c1=O	2.93 µM (active)

Structure (SMILES)	Potency
O=[N+]([O-])c1ccccc1N/N=C1\CC2CC=CC12 (stereo unspecified)	16.5 µM (active)
O=C(O)c1cc(N/N=C/c2ccc(-c3ccc(F)cc3)o2)ccc1Cl	16.5 µM (active)
COc1ccc(COc2ccc3c(C)cc(=O)oc3c2)cc1	2.33 µM (active)
Cc1csc2nc(CSc3nc4ccccc4o3)c(Br)n12	4.65 µM (active)
Brc1ccccc1/C=N/Nc1ccc2ccccc2n1	1.17 µM (active)
CCOC(=O)c1c(C)[nH]c(C(=O)OCCOc2ccccc2C)c1C	1.85 µM (active)
CC(=O)c1ccc(NC(=O)c2cc(Cl)sc2Cl)cc1	1.47 µM (active)
Cc1nn(-c2ccc(F)cc2)c(Cl)c1/C=N/NC(=O)c1cccs1	2.93 µM (active)
COc1ccc(-c2cc3ccc(OCC(C)=O)cc3oc2=O)cc1	0.656 µM (active)
Cc1cc2nc(-c3cccc(NC(=O)COc4ccc(C(C)C)cc4)c3)oc2cc1C	0.369 µM (active)
COc1ccc(C(=O)OCc2csc(C)n2)c(O)c1	7.36 µM (active)
CC(=O)C(C)Oc1ccc2c3c(c(=O)oc2c1)CCCCC3 (stereo unspecified)	2.93 µM (active)
CCOc1ccc(N=Nc2c(N)[nH][nH]c2=O)cc1	2.93 µM (active)
CC(C)(C)SCCNC(=O)/C=C/c1ccccc1	11.7 µM (active)
CNc1oc(-c2ccc(Cl)cc2)nc1C#N	3.29 µM (active)
CC(C)C(=O)NC(=S)Nc1sc2c(c1C(N)=O)CCCC2	6.56 µM (active)
O=C(c1ccc2c3n(nc2c1)-c1ccc(Cl)cc1CO3)N1CCOCC1	5.21 µM (active)
O=C(Nc1nc2ccc(F)cc2s1)c1ccccn1	0.104 µM (active)
Cc1cc(NC(=O)CCC2CCCCC2)no1	16.5 µM (active)
Cc1oncc1C(=O)Nc1ccc2ccccc2c1	7.36 µM (active)
CC(NC(=O)c1sc2ccccc2c1Cl)C1CCCO1 (stereo unspecified)	5.21 µM (active)
Cc1nc2cc(-c3ccc(Cl)cc3)nn2c(NCCN(C)C)c1C	5.85 µM (active)

Structure (SMILES)	Potency
Cc1ccccc1Nc1nc(N)nc(-c2oc3ccccc3c2C)n1	4.65 µM (active)
Cc1ccc2nc(Cl)c(/C=C/C(=O)c3ccco3)cc2c1	14.7 µM (active)
O=C(Nc1ccccc1Cl)c1ccc(-c2ccccn2)s1	0.826 µM (active)
COc1ccccc1-c1cnn2c(NC3CCCC3)cc(C)nc12	5.85 µM (active)
N#Cc1ccc(/C=C(\C(=O)C(=O)O)c2ccc3ccccc3n2)cc1	1.04 µM (active)
c1ccc(CSCc2nc3ccccc3[nH]2)cc1	7.36 µM (active)
O=C(Nc1ccc(Br)cc1)c1ccc2ncsc2c1	1.47 µM (active)
O=C(CC1Sc2ccccc2NC1=O)c1ccc(Br)cc1 (stereo unspecified)	8.26 µM (active)
COc1cc(/C=N/O)ccc1OCc1ccc([N+](=O)[O-])cc1	3.29 µM (active)
N#Cc1c(N2CCCC2)nsc1-c1ccccc1	16.5 µM (active)
CCOC(=O)C1=NN(c2ccc(Cl)cc2)C(=O)C1	6.56 µM (active)
COc1ccc(NC(=O)c2cc(C(C)C)on2)c(OC)c1	3.69 µM (active)
COc1ccc2c(c1)Cc1sc(NC(C)=O)nc1-2	0.631 µM (active)
CC(=O)C(C)Oc1ccc2c3c(c(=O)oc2c1)CCCC3 (stereo unspecified)	16.5 µM (active)
CC1=NN(C(=O)c2ccoc2C)C(O)(C(F)(F)F)C1 (stereo unspecified)	10.4 µM (active)
O=C(NNC(=S)Nc1ccc(Br)cc1Cl)c1ccco1	3.29 µM (active)
CCn1c(SCc2nc3ccccc3s2)nnc1-c1ccccc1	16.5 µM (active)
O=C(/C=C/Nc1ccc(F)cc1)c1ccc(Br)cc1	0.927 µM (active)
CCn1cnc2sc(-c3ccccc3)cc2c1=O	1.47 µM (active)
COc1cc2ccccc2cc1C(=O)Nc1ccc(N2CCN(C)CC2)cc1	7.36 µM (active)
Cc1cc2ncn(C(=O)N3CCC(C)CC3)c2cc1C	10.4 µM (active)
COCCCNc1oc(/C=C/c2ccccc2)nc1C#N	0.464 µM (active)

Structure (SMILES)	Potency
Cc1oc(C(C)(C)C)cc1C(=O)Nc1ccc(C(=O)O)cc1	8.26 µM (active)
COc1cccc2cc(-c3ccccc3)c(=O)oc12	1.65 µM (active)
O=C(Nc1cc2c(cc1Cl)OCCO2)c1ccco1	6.56 µM (active)
Cc1ccc(OCC(=O)Nc2ccon2)c([N+](=O)[O-])c1	6.56 µM (active)
COC(=O)c1ccc(COc2ccc(C(C)(C)C)cc2)o1	10.4 µM (active)
Cc1cccc(NC(=O)CCCc2ccccc2)c1	7.36 µM (active)
Cc1ccccc1OCc1nc2ccccc2n1C	1.04 µM (active)
CN(C)/C=N/c1nc2ccc3c(c2s1)CCCC3	2.33 µM (active)
C=CCNc1ncnc2c1cnn2-c1ccc(Cl)cc1	0.329 µM (active)
COc1ccc(Nc2nc(N)nc(SCc3nnc(C)s3)n2)cc1	14.7 µM (active)
Cc1cccc2nc(CSc3ccc(Cl)cc3)cn12	4.14 µM (active)
COc1ccc2oc(C(=O)NC(C)(C)C)c(C)c2c1	3.69 µM (active)
COc1cccc(OCc2cc(C(=O)NCc3ccccn3)no2)c1	13.1 µM (active)
Nc1c(C(=O)N/N=C/c2ccccc2)cnn1-c1ccccc1	1.47 µM (active)
Nc1ccc2nc3c(=O)n(C4CCCCC4)c(=O)[nH]c3nc2c1	14.7 µM (active)
COc1ccc(NC(=O)Nc2ccccc2F)cc1Cl	2.07 µM (active)
CCOc1ccc(OCCn2nnc3ccccc3c2=O)cc1	5.21 µM (active)
COc1cc(/C=N/OCC(=O)NC2CCCCC2C)ccc1OCc1ccc(Cl)cc1 (stereo unspecified)	4.65 µM (active)
Cc1noc(NS(=O)(=O)c2ccc(N/C=C/C(=O)c3ccc4c(c3)OCO4)cc2)c1C	9.27 µM (active)
Cc1cc(C)c2c(N)c(C(=O)NCC3CCCCC3)sc2n1	6.56 µM (active)
Cc1ccccc1CNC(=O)Cc1ccccc1[N+](=O)[O-]	5.21 µM (active)
Cc1ccc(/C=C(\C#N)C(=O)Nc2ccc(Br)cc2)o1	0.656 µM (active)

Structure (SMILES)	Potency
O=c1c2c3c(sc2nc(NCCO)n1Cc1ccco1)CCCCC3	16.5 µM (active)
O=C(O)c1ccccc1C(=O)NNc1cccc(Cl)n1	5.85 µM (active)
CCn1cnc2cc(NCc3ccccc3Cl)ccc21	11.7 µM (active)
COc1ccc2cc3cc(C(=O)N4CCCC(C)C4)oc3nc2c1 (stereo unspecified)	1.04 µM (active)
O=C(COc1ccccc1F)N/N=C1\CCCc2ccccc21	3.29 µM (active)
O=C(NC1CCCCC1)c1cc(-c2cccs2)on1	2.93 µM (active)
Cc1cc(C)n(-c2cc(C(C)(C)C)nc3c(-c4ccccc4)cnn23)n1	2.61 µM (active)
COc1ccc(-c2nc3c4ccccc4ccn3c2CN2CCOCC2)cc1OC	6.56 µM (active)
CCCc1ccc2oc(C(=O)N(C)Cc3ccn[nH]3)c(C)c2c1	10.4 µM (active)
O=C(Nc1ccc(NC(=O)c2cccs2)cc1)c1ccco1	8.26 µM (active)
Cc1cc(NC(=S)Nc2ccc(C)c(Cl)c2)n[nH]1	7.36 µM (active)
CC(C)(C)n1cnc2cc(NCc3ccc(Br)cc3)ccc21	4.14 µM (active)
O=C(Nc1ccc(NC(=O)c2cccs2)cc1)c1cccs1	5.21 µM (active)
Fc1ccccc1CSc1nnc(-c2cccs2)o1	3.29 µM (active)
COc1ccc(C(=O)N[C@H](C(=O)Nc2nc3c(s2)CCCC3)C(C)C)cc1	2.93 µM (active)
CCOC(=O)/C(C#N)=C/c1ccc(-c2ccccc2)o1	18.5 µM (active)
O=c1c2ccccc2nc2sc3ccccc3n12	6.56 µM (active)
Cc1ccc2scc(N3CCCCC3C)c(=O)c2c1 (stereo unspecified)	14.7 µM (active)
